Read-out in assay [1]: Vascular endothelial growth factor receptor 2 (Homo sapiens) (UniProt P35968)
As to the kind of experiment: BSK_4H_VEGFRII: BioMAP Diversity Plus: 4H Assay for Vascular endothelial growth factor receptor 2 (VEGFR2) Biomarker Activity (AID 2283031).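 For AC50: cell-surface VEGFR2 protein level quantified by ELISA.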 Particulars: primary human endothelial cells (HUVEC); actives raise or lower the signal. The gist of the method: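 VEGFRII levels on human vascular endothelial primary cells were determined by ELISA at 24 hours post-dosing, with gain- or loss-of-signal fitted against DMSO controls.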

Read-out in assay [2]: Human Leukocyte Antigen - DR isotype (HLADR), HLA-DRA (gene 3122)
As to the kind of experiment: BSK_BE3C_HLADR: BioMAP Diversity Plus: BE3C Assay for Human Leukocyte Antigen - DR isotype (HLADR) Biomarker Activity (AID 2283032). To be noted: primary human bronchial epithelial cells; actives raise or lower the signal. The gist of the method: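 Cell-surface HLA-DR ELISA readout at 24 h after dosing in the BE3C primary human lung bronchial epithelial system; gain or loss of signal against DMSO, with parallel sulforhodamine B staining of total protein for overt cytotoxicity.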

Read-out in assay [3]: Vascular cell adhesion molecule 1 (VCAM1), VCAM1 (gene 7412)
Description: BSK_4H_VCAM1: BioMAP Diversity Plus: 4H Assay for Vascular cell adhesion molecule 1 (VCAM1) Biomarker Activity (AID 2283033).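 For outcome: cell-surface VCAM-1 protein measured by ELISA.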 Particulars: primary human endothelial cells (HUVEC); actives raise or lower the signal. The procedure, abridged:
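VCAM-1 ELISA read 24 h after chemical dosing of HUVEC in the BioMAP 4H system, with gain or loss of signal fitted relative to DMSO. Parallel SRB staining (560 nm) checked overt cytotoxicity.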

Read-out in assay [4]: Interferon-gamma inducible Protein 10 (IP10), CXCL10 (gene 3627)
Description: BSK_BE3C_IP10: BioMAP Diversity Plus: BE3C Assay for Interferon-gamma inducible Protein 10 (IP10) Biomarker Activity (AID 2283034). Particulars: primary human bronchial epithelial cells; actives raise or lower the signal. The procedure, abridged:
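IP-10 quantified by ELISA in human primary bronchial epithelial cell cultures at 24 hours post-dosing. Gain or loss of signal fitted relative to DMSO; parallel SRB staining assessed overt cytotoxicity.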

Read-out in assay [5]: Monokine induced gamma interferon (MIG), CXCL9 (gene 4283)
As to the kind of experiment: BSK_BE3C_MIG: BioMAP Diversity Plus: BE3C Assay for Monokine induced gamma interferon (MIG) Biomarker Activity (AID 2283035). To be noted: primary human bronchial epithelial cells; actives raise or lower the signal. The gist of the method:
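ELISA quantified MIG after 24 h exposure of primary bronchial epithelial cultures, analysed in both directions relative to DMSO. Cytotoxicity tracked in parallel cultures by sulforhodamine B staining.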

Read-out in assay [6]: Transforming growth factor beta 1 (TGFb1), TGFB1 (gene 7040)
Description: BSK_BE3C_TGFb1: BioMAP Diversity Plus: BE3C Assay for Transforming growth factor beta 1 (TGFb1) Biomarker Activity (AID 2283036;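 for outcome: TGF-b1 protein level measured by ELISA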). To be noted: primary human bronchial epithelial cells; actives raise or lower the signal. The procedure, abridged:
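ELISA readout of TGF-b1 from human lung bronchial epithelial primary cells, taken 24 h post-treatment. Gain or loss of signal fitted relative to DMSO baseline, with parallel SRB staining for overt cytotoxicity.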

Read-out in assay [7]: Plasminogen activator inhibitor-1 (PAI1), SERPINE1 (gene 5054)
As to the kind of experiment: BSK_BE3C_PAI1: BioMAP Diversity Plus: BE3C Assay for Plasminogen activator inhibitor-1 (PAI1) Biomarker Activity (AID 2283037). Particulars: primary human bronchial epithelial cells; actives raise or lower the signal. The gist of the method: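 PAI-1 was measured by ELISA in human primary bronchial epithelial cultures 24 h after chemical dosing, with cytotoxicity checked by SRB total-protein staining in parallel cultures. Activity was fitted in both directions relative to DMSO.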

Read-out in assay [8]: urokinase plasminogen activator (uPA), PLAU (gene 5328)
Description: BSK_BE3C_uPA: BioMAP Diversity Plus: BE3C Assay for urokinase plasminogen activator (uPA) Biomarker Activity (AID 2283038).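 For outcome: uPA protein level quantified by ELISA in cell cultures; uPA read one day after compound addition.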 Particulars: primary human bronchial epithelial cells; actives raise or lower the signal. The gist of the method: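 Measured by ELISA: uPA from human primary bronchial epithelial cells 24 h after chemical treatment. Values derive from bidirectional curve fitting with DMSO serving as negative control. Total protein by SRB staining in parallel wells flagged overt cytotoxicity.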

Read-out in assay [9]: Urokinase-type plasminogen activator receptor (uPAR), PLAUR (gene 5329)
Description: BSK_BE3C_uPAR: BioMAP Diversity Plus: BE3C Assay for Urokinase-type plasminogen activator receptor (uPAR) Biomarker Activity (AID 2283039).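 For outcome: cells exposed to compound for one day before measurement.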 To be noted: primary human bronchial epithelial cells; actives raise or lower the signal. The gist of the method:
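uPAR levels were measured by ELISA after 24 h compound treatment of primary human bronchial epithelial cells, fitted in both directions relative to DMSO. Parallel SRB staining served as the cytotoxicity read-out.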

Read-out in assay [10]: Interleukin-6 (IL6), IL6 (gene 3569)
As to the kind of experiment: BSK_CASM3C_IL6: BioMAP Diversity Plus: CASM3C Assay for Interleukin-6 (IL6) Biomarker Activity for (AID 2283040). Particulars: primary human coronary artery smooth muscle cells; actives raise or lower the signal.

Read-out in assay [11]: Tissue plasminogen activator (tPA), PLAT (gene 5327)
Description: BSK_BE3C_tPA: BioMAP Diversity Plus: BE3C Assay for Tissue plasminogen activator (tPA) Biomarker Activity (AID 2283041).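 For outcome: tPA level quantified by ELISA one day after compound addition.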 Particulars: primary human bronchial epithelial cells; actives raise or lower the signal. The procedure, abridged: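 tPA measured by ELISA 24 h after dosing human primary bronchial epithelial cells (BE3C system). Changes in either direction were fitted against DMSO. Parallel cultures were stained with SRB to flag overt cytotoxicity.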

Read-out in assay [12]: Interleukin-8 (IL8), CXCL8 (gene 3576)
Description: BSK_CASM3C_IL8: BioMAP Diversity Plus: CASM3C Assay for Interleukin-8 (IL8) Biomarker Activity (AID 2283042).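 Note: IL-8 protein level quantified by ELISA.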 Particulars: primary human coronary artery smooth muscle cells; actives raise or lower the signal.

Read-out in assay [13]: Human Leukocyte Antigen - DR isotype (HLADR), HLA-DRA (gene 3122)
As to the kind of experiment: BSK_CASM3C_HLADR: BioMAP Diversity Plus: CASM3C Assay for Human Leukocyte Antigen - DR isotype (HLADR) Biomarker Activity (AID 2283043).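 Note: cell-surface HLA-DR protein level quantified by ELISA.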 Particulars: primary human coronary artery smooth muscle cells; actives raise or lower the signal.

Read-out in assay [14]: Macrophage colony-stimulating factor (MCSF), CSF1 (gene 1435)
Description: BSK_CASM3C_MCSF: BioMAP Diversity Plus: CASM3C Assay for Macrophage colony-stimulating factor (MCSF) Biomarker Activity (AID 2283044).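 Note: M-CSF protein amount quantified by ELISA after 24 h exposure.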 Particulars: primary human coronary artery smooth muscle cells; actives raise or lower the signal.

Read-out in assay [15]: Low-density lipoprotein receptor (LDLR), LDLR (gene 3949)
Description: BSK_CASM3C_LDLR: BioMAP Diversity Plus: CASM3C Assay for Low-density lipoprotein receptor (LDLR) Biomarker Activity (AID 2283045).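 Note: LDLR protein level on the cell surface quantified by ELISA.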 Particulars: primary human coronary artery smooth muscle cells; actives raise or lower the signal.

Read-out in assay [16]: Monocyte Chemoattractant Protein-1 (MCP1), CCL2 (gene 6347)
As to the kind of experiment: BSK_CASM3C_MCP1: BioMAP Diversity Plus: CASM3C Assay for Monocyte Chemoattractant Protein-1 (MCP1) Biomarker Activity (AID 2283046).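 Note: MCP-1 level quantified by ELISA 24 h after dosing.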 To be noted: primary human coronary artery smooth muscle cells; actives raise or lower the signal.

The nature of assay [17]: BSK_CASM3C_Proliferation: Cell Proliferation Assessment in the BioMAP Diversity Plus: CASM3C Assay (AID 2283047).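 Note: sulforhodamine B total protein stain as relative cell number at 560 nm; sub-confluent cells exposed 48 h before staining; fitted both ways against DMSO so gain or loss of cell number.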 To be noted: primary human coronary artery smooth muscle cells.
Read-out in assay [18]: Monokine induced gamma interferon (MIG), CXCL9 (gene 4283)
Description: BSK_CASM3C_MIG: BioMAP Diversity Plus: CASM3C Assay for Monokine induced gamma interferon (MIG) Biomarker Activity (AID 2283048).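 Note: MIG protein level measured by ELISA.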 To be noted: primary human coronary artery smooth muscle cells; actives raise or lower the signal.

Read-out in assay [19]: serum amyloid A (SAA), SAA1 (gene 6288)
Description: BSK_CASM3C_SAA: BioMAP Diversity Plus: CASM3C Assay for serum amyloid A (SAA) Biomarker Activity (AID 2283049).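 Note: SAA protein level quantified by ELISA.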 To be noted: primary human coronary artery smooth muscle cells; actives raise or lower the signal.

Assay [20] can be described thus: BSK_CASM3C_SRB: Viability Assessment in the BioMAP Diversity Plus: CASM3C Assay (AID 2283050). Particulars: primary human coronary artery smooth muscle cells.

Molecules are shown by their SMILES. Activity calls are given as the source filed them. Rule for the calls: active = hit-call score of the fitted dose curve at least 0.9, where 1 is the maximum; inactive = score below 0.9.

For `O=[N+]([O-])C(CO)(CO)CO`, the outcome in assay [1], in [2], in assay [3], in assay [4], in [5] and in assay [6] was inactive. For the same molecule, the outcome in [7], in assay [8], in assay [9], in assay [10], in assay [11] and in [12] was inactive. In addition, the outcome in assay [13], in [14], in [15], in [16], in assay [17] and in [18] was inactive. Moreover, the result in assay [19] and in assay [20] was inactive.
Consider `COc1cc(-c2nc(NC(=O)c3cc4cc(C)cc(C)c4n3CC(=O)O)sc2CCC2CCCCC2)c(OC)cc1Cl`, for which the half-maximal activity concentration (AC50) (commonly the midpoint of the concentration-response curve, whichever way the signal moves) in assay [1] is 4.37 µM (active); in [2], 1.25 µM (active); in assay [3], 4.36 µM (active); in assay [4], 1.3 µM (active); in assay [5], 1.56 µM (active); in assay [6], 4.38 µM (active). In addition, the AC50 was 0.877 µM (active) in assay [7]; 1.03 µM (active) in assay [8]; 4.47 µM (active) in assay [9]; 4.7 µM (active) in assay [10]; 0.969 µM (active) in assay [11]; 7.07 µM (active) in assay [12]. The concentration at half-maximal activity (AC50) in [13] was 5.92 µM (active); in assay [14], 22.9 µM (active); in assay [15], 4.25 µM (active); in assay [16] it was 8.09 µM (active); in assay [17] it was 10.8 µM (active); in [18], 11.7 µM (active). Further, the AC50 in assay [19] was 8.47 µM (active); in assay [20] it was 7.05 µM (active).
For the molecule `C[C@]12C=CC(=O)C=C1CC[C@@H]1[C@@H]2C(=O)C[C@@]2(C)[C@H]1CC[C@]2(O)C(=O)CO`, the outcome in assay [1], in assay [2], in assay [3], in assay [4], in [5] and in assay [6] was inactive. Also, the result in assay [7], in assay [8], in [9], in [11], in assay [13] and in assay [15] was inactive. Also, the outcome in [17] and in assay [18] was inactive. Also, the AC50 is 0.704 µM (active) in assay [10]; 0.184 µM (active) in assay [12]; 0.243 µM (active) in assay [14]; 0.242 µM (active) in [16]; 0.699 µM (active) in assay [19].
In the case of `COc1cc(C=O)ccc1O`, the outcome in [1], in assay [2], in assay [3], in assay [4], in assay [5] and in [6] was inactive. Also, the result in assay [7], in assay [8], in assay [9], in assay [10], in assay [11] and in assay [12] was inactive. Also, the result in assay [13], in [14], in assay [15], in assay [16], in assay [17] and in assay [18] was inactive. Moreover, the result in assay [19] and in [20] was inactive.
Regarding `FC(F)(F)C(F)(F)C(F)(F)C(F)(F)C(F)(F)C(F)(F)CCI`, the outcome in assay [1], in assay [2], in assay [3], in assay [4], in assay [5] and in assay [6] was inactive. For the same molecule, the outcome in assay [7], in assay [8], in assay [9], in [10], in assay [11] and in assay [12] was inactive. The outcome in [13], in assay [14], in [15], in assay [16], in assay [17] and in [18] was inactive. The result in assay [19] and in assay [20] was inactive.
With `NC(=O)Cn1c(=O)cc(CCN2CCN(c3nccc4sccc34)CC2)c2ccc(F)cc21`, the result in assay [1], in assay [2], in [4], in [5], in assay [6] and in assay [7] was inactive. Also, the result in assay [8], in assay [9], in assay [10], in assay [11], in assay [12] and in [13] was inactive. In addition, the result in assay [14], in assay [16], in assay [17], in [18], in assay [19] and in assay [20] was inactive. Further, the AC50 in assay [3] is 7.88 µM (active); in assay [15] it was 27.5 µM (active).

The values above are taken from PubChem BioAssay (EPA / NIEHS).
